Assay results: PubChem BioAssay
Calls of active or inactive are those of the source. Unless noted, no rule for the calls is given here.

Key:
[1] = tested on: Wnt5a (protein binding on small-molecule microarray); test: small molecules binding Wnt5a protein – biophysical, small-molecule microarray, 635/667 nm fluorescence, primary screen (AID 1142); details: 635 nm fluorescence, higher = more signal;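 also: fluorescence read at 667 nm with signal to noise per printed feature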
[2] = ATP-based viability of Huh7 replicon cells – cell-based, CellTiter-Glo luminescence, basal, 48 h, cytotoxicity control for HCV replication inhibitor project, primary screen (AID 1143); details: higher = more signal, called active from +8 up or from −8 down;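 also: Huh7 hepatoma cells carrying a hepatitis C replication reporter with no stimulus; test concentration not given here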
[3] = Pseudomonas biofilm growth suppression – PAO1 strain, BacTiter-Glo luminescence, LB-PBS, primary screen (AID 1144); details: P. aeruginosa PAO1 biofilm, 12 h, higher = more signal
[4] = basal CRE-LacZ reporter activity in PC12 – cell-based, unstimulated, primary screen (AID 1145); details: no forskolin, luminescence, 4.5 h, higher = more signal, called active from +8 up or from −8 down
[5] = forskolin-driven CRE-LacZ activity in PC12 – cell-based, CRE-LacZ reporter, forskolin-stimulated, primary screen (AID 1146); details: luminescence, 4.5 h, higher = more signal, called active from +8 up or from −8 down;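 also: PC12 cells with 6xCRE LacZ reporter stimulated by forskolin 10 µM; beta-galactosidase reporter signal reflecting CREB driven transcription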
[6] = biological target: Streptavidin (Streptomyces avidinii) (UniProt P22629); test: compounds binding control protein streptavidin – biophysical, small-molecule microarray, 635/667 nm fluorescence, artefact control for SMM compound annotation, primary screen (AID 1147); details: higher = more signal;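 also: signal reflects streptavidin binding to arrayed compounds as a control protein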
[7] = probe aInhba binding on compound microarray – biochemical, small-molecule microarray, 635/667 nm fluorescence, primary screen (AID 1148); details: higher = more signal;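 also: score merges 667nm spot fluorescence with signal-to-noise for antibody binding to printed compounds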
[8] = biological target: Torsin-1A (Homo sapiens) (UniProt O14656); test: TOR1A wild-type binding on microarray – cell lysate, small-molecule microarray, lysate, 635/667 nm, primary screen (AID 1149); details: COS7 hTOR1A-WT lysate, 635 nm fluorescence, higher = more signal
[9] = biological target: Torsin-1A (Homo sapiens) (UniProt O14656); test: torsin A mutant lysate binding on microarrays – cell lysate, small-molecule microarray, COS7 lysate, 635/667 nm fluorescence, primary screen (AID 1150); details: COS7 hTOR1A mutant lysate, 635 nm fluorescence, higher = more signal;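 also: score pools 667 nm emission and signal to noise measuring lysate protein binding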
[10] = tested on: Sonic hedgehog protein (Shh); test: Sonic hedgehog microarray binding compounds – biochemical, small-molecule microarray, 635/667 nm fluorescence, primary screen (AID 1151); details: 635 nm fluorescence, higher = more signal;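 also: Shh protein binding to compounds spotted on small-molecule microarray slides; score combines spot fluorescence intensity with signal-to-noise across triplicate slides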
[11] = optical density shifts of acrAB sulA E. coli – strain DRC41, OD650, 48 h, E. coli filamentation inducer project, primary screen (AID 1152); details: higher = more signal, called active from +8 up or from −8 down;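 also: E. coli MC1000 strain DRC41 lacking acrAB efflux pump and sulA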
[12] = probe aLefty1 binding on compound microarray – biochemical, small-molecule microarray, 635/667 nm fluorescence, primary screen (AID 1153); details: higher = more signal;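 also: score merges spot fluorescence with signal-to-noise ratio from the scanned slide images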
[13] = plasmodial surface anion channel blockers, osmotic lysis – cell-based, P. falciparum Indochina, OD700, 1 h, primary screen (AID 1154); details: P. falciparum Indochina infected RBC osmotic lysis, higher = more signal, called active from +8 up or from −8 down
[14] = plasmodial surface anion channel blockers, osmotic lysis – cell-based, P. falciparum Indochina, OD700, 2 h, primary screen (AID 1155);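 also: lysis reports solute entry through the parasite surface anion channel PSAC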; details: P. falciparum Indochina infected erythrocytes, higher = more signal, called active from +8 up or from −8 down
[15] = changes in parasitized red cell lysis, either direction – P. falciparum Indochina, OD700, 3 h, PSAC antagonist project, primary screen (AID 1156); details: P. falciparum-infected erythrocytes, osmotic lysis, higher = more signal, called active from +8 up or from −8 down
[16] = plasmodial surface anion channel blockers, osmotic lysis – cell-based, P. falciparum Indochina, OD700, 18 h, primary screen (AID 1157); details: P. falciparum Indochina infected erythrocytes, osmotic lysis OD700, 18 h; higher = more signal, called active from +8 up or from −8 down
[17] = S6 kinase pathway phospho-S6 level changes – cell-based, A549, cytoblot, luminescence, serum-stimulated, primary screen (AID 1158); details: 5 h, higher = more signal;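 also: serum-stimulated A549 lung adenocarcinoma cells; signal is phosphorylated S6 detected by cytoblot immunostaining with HRP secondary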
[18] = biological target: NADPH oxidase 2 (Homo sapiens) (UniProt P04839); test: compounds shifting NOX2 Amplex Red fluorescence – cell-based, HEK293-NOX2, PMA-stimulated, NOX inhibitor project, primary screen (AID 1159); details: 45 min, higher = more signal, called active from +8 up or from −8 down; also: test concentration not given here
[19] = biological target: NADPH oxidase 4 (Homo sapiens) (UniProt Q9NPH5); test: compounds shifting NOX4 Amplex Red fluorescence – cell-based, HEK293-NOX4, tetracycline-induced, NOX inhibitor project, primary screen (AID 1160); details: HEK293-NOX4, Amplex Red H2O2 fluorescence, 45 min; higher = more signal, called active from +8 up or from −8 down
[20] = biological target: NADPH oxidase 5 (Homo sapiens) (UniProt Q96PH1); test: compounds shifting NOX5 Amplex Red fluorescence – cell-based, HEK293-NOX5, NOX inhibitor project, primary screen (AID 1161); details: HEK293-NOX5, ionomycin, 45 min, higher = more signal
Sequence of NADPH oxidase 5 (Homo sapiens) (Q96PH1 whole entry, looked up): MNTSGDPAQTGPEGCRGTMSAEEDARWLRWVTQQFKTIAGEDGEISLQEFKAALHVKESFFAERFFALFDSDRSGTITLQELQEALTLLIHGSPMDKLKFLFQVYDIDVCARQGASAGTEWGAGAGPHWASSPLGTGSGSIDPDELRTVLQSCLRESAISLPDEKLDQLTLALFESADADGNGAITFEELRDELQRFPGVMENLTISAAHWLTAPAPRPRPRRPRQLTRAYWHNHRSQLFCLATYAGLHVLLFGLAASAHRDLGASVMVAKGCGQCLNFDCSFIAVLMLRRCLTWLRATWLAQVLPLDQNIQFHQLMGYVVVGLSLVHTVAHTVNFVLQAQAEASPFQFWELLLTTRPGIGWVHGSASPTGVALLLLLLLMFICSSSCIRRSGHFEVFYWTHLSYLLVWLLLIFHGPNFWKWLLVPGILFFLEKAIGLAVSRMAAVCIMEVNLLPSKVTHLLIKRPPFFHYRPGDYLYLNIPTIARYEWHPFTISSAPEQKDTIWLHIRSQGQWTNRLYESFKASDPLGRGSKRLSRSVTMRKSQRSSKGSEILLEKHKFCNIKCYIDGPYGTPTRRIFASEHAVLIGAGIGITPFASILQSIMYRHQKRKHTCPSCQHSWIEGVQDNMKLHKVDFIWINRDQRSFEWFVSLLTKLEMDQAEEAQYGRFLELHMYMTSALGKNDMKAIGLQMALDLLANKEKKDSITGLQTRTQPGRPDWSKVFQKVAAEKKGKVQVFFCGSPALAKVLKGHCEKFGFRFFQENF

Sequence of Streptavidin (Streptomyces avidinii) (P22629 whole entry, looked up): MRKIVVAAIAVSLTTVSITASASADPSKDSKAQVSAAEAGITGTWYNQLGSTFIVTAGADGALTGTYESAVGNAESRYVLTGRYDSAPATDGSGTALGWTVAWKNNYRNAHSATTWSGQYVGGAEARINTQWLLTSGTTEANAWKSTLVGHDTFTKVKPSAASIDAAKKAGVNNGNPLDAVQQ
Sequence of NADPH oxidase 4 (Homo sapiens) (Q9NPH5 whole entry, looked up): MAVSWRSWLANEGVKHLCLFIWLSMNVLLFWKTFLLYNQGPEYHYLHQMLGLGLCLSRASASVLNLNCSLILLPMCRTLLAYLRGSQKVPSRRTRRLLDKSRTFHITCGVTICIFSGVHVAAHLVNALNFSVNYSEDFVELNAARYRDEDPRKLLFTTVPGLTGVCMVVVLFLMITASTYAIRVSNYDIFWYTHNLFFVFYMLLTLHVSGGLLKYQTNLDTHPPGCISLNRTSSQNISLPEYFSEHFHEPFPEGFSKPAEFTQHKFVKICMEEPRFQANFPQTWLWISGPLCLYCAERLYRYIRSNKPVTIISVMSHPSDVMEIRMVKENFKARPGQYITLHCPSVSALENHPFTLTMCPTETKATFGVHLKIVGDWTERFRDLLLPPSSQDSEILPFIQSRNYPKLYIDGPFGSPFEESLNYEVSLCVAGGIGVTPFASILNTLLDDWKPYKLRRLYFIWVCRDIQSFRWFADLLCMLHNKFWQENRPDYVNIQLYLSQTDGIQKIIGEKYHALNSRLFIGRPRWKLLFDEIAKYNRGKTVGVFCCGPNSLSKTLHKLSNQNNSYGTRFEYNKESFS
Sequence of Torsin-1A (Homo sapiens) (O14656 whole entry, looked up): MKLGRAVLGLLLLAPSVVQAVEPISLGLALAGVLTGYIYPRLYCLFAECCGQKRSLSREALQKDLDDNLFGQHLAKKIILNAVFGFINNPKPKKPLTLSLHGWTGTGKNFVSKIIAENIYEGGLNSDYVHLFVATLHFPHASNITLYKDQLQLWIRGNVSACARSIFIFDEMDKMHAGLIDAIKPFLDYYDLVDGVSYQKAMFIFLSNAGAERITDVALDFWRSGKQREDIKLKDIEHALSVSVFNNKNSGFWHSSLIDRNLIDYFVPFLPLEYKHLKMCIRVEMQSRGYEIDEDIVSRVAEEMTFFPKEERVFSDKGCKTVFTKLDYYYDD
Sequence of NADPH oxidase 2 (Homo sapiens) (P04839 whole entry, looked up): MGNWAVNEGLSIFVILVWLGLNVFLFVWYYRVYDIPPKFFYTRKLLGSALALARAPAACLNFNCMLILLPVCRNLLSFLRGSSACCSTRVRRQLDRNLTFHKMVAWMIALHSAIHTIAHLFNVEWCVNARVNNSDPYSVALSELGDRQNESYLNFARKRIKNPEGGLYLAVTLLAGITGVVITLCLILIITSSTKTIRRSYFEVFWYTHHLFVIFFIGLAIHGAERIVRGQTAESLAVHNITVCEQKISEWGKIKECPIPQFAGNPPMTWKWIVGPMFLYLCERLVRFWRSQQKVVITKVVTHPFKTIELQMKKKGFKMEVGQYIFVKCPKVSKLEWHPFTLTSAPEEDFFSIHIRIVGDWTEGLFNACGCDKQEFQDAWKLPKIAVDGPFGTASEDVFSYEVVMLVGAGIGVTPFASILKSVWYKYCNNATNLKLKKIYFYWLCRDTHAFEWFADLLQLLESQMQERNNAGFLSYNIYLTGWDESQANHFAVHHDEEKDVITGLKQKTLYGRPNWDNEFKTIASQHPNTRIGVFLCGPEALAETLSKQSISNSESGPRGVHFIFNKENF

| Structure (SMILES) | composite z-score [1] | z-score [2] | z-score [3] | z-score [4] | z-score [5] | composite z-score [6] | composite z-score [7] | composite z-score [8] | composite z-score [9] | composite z-score [10] | z-score [11] | composite z-score [12] | z-score [13] | z-score [14] | z-score [15] | z-score [16] | z-score [17] | z-score [18] | z-score [19] | z-score [20] |
| --- | --- | --- | --- | --- | --- | --- | --- | --- | --- | --- | --- | --- | --- | --- | --- | --- | --- | --- | --- | --- |
| C=C(CCCC)C(=O)CC[C@H](OC(C)=O)c1cccc(OCCO)c1 | -0.247 | -3.51 (inactive) | 0.428 (inactive) | 0.914 (inactive) | -0.057 (inactive) | -0.613 | -0.183 | -0.576 | -0.132 | 0.103 | 0.648 (inactive) | -0.263 | 5.27 (inactive) | -1.77 (inactive) | 1.57 (inactive) | -1.85 (inactive) | 0.73 | -1.94 (inactive) | -0.766 (inactive) | -2.8 |
| COc1cc2c(cc1OC)CN(C(=O)[C@H]1[C@@H]3C(=O)O[C@@H](c4ccccc4)[C@@H](c4ccccc4)N3[C@@H](c3ccc(O)cc3)[C@]13C(=O)Nc1ccc(C#CC4=CCCCC4)cc13)CC2 | 0.657 | -2.62 (inactive) | -0.693 (inactive) | -0.375 (inactive) | -0.267 (inactive) | 1.45 | 0.288 | 0.302 | 0.454 | 1.07 | 1.21 (inactive) | 0.35 | 0.924 (inactive) | 0.445 (inactive) | 0.79 (inactive) | 0.736 (inactive) | -0.226 | 0.685 (inactive) | 0.513 (inactive) | 1.88 |
| CCOC1=C2C(CN(S(=O)(=O)c3ccc(C)cc3)C2c2ccc(C)cc2)C2C(=O)N(c3ccccc3)C(=O)C2C1 (stereo not given) | -0.069 | -0.288 (inactive) | -0.382 (inactive) | -0.275 (inactive) | 0.804 (inactive) | 0.963 | 0.0906 | -0.196 | 0.115 | 0.364 | -0.0859 (inactive) | 0.0839 | 1.87 (inactive) | 1.24 (inactive) | 0.398 (inactive) | 0.855 (inactive) | -0.258 | 1.12 (inactive) | 0.103 (inactive) | -0.229 |
| COc1cc(CO)cc(I)c1O[C@H]1C=C(C(=O)NCCO)C[C@@H](N(CCN2CCOCC2)C(=O)C2CCOC2)[C@@H]1O (stereo not given in full) | -0.31 | -0.846 (inactive) | 0.367 (inactive) | 0.495 (inactive) | -1.45 (inactive) | -0.512 | -0.0195 | 0.055 | 0.399 | 0.309 | 3.66 (inactive) | -0.319 | 8.79 (active) | 1.59 (inactive) | 1.89 (inactive) | 0.427 (inactive) | 0.432 | -0.568 (inactive) | 1.29 (inactive) | 0.233 |
| O=C1C2C=CC(C(O)C3CCCCC3)N(Nc3ccc([N+](=O)[O-])cc3)C2C(=O)N1c1ccccc1 (stereo not given) | -0.457 | -0.415 (inactive) | -0.998 (inactive) | 0.537 (inactive) | 1.13 (inactive) | 0.48 | -0.213 | -0.465 | -0.199 | -1.09 | -1.13 (inactive) | 0.455 | 21.3 (active) | 4.73 (inactive) | 4.92 (inactive) | 1.42 (inactive) | -0.185 | -1.03 (inactive) | -3.38 (inactive) | -4.06 |
| C=CCNC(=O)[C@H]1[C@@H]2C(=O)O[C@@H](c3ccccc3)[C@@H](c3ccccc3)N2[C@@H](c2ccccc2OCCO)[C@]12C(=O)Nc1ccc(C#CC3=CCCCC3)cc12 | 0.291 | -6.47 (inactive) | 1.64 (inactive) | 0.484 (inactive) | 1.05 (inactive) | 0.0808 | 0.0074 | 1.23 | 1.14 | 1.61 | 0.748 (inactive) | 0.0919 | 3.01 (inactive) | 2.25 (inactive) | 0.407 (inactive) | 1.71 (inactive) | 0.142 | 1.38 (inactive) | 0.676 (inactive) | 1.75 |
| C=CCOC(=O)[C@H]1[C@@H]2C(=O)O[C@@H](c3ccccc3)[C@@H](c3ccccc3)N2[C@@H](c2ccc(OCCOC(=O)[C@H]3C[C@H]4C(=O)N5CCC[C@H]5C(=O)N4[C@H]3c3ccc(O)cc3)cc2)[C@]12C(=O)Nc1ccc(I)cc12 | 1.61 | -2.04 (inactive) | 1.03 (inactive) | 0.0043 (inactive) | 0.803 (inactive) | 1.93 | 1.3 | 2.59 | 2.65 | 2.04 | 0.917 (inactive) | 1.99 | 0.234 (inactive) | -0.588 (inactive) | -1.27 (inactive) | -1.39 (inactive) | 0.555 | -1.32 (inactive) | -1.09 (inactive) | -0.351 |
| CCC(CC)C(O)C1C=CC2C(=O)N(C)C(=O)C2N1Nc1ccccc1 (stereo not given) | 0.334 | 0.667 (inactive) | -0.625 (inactive) | 0.822 (inactive) | -0.214 (inactive) | 1.48 | 0.288 | 0.551 | 0.235 | -0.09 | -0.39 (inactive) | 0.173 | 1.11 (inactive) | 1.09 (inactive) | 0.0973 (inactive) | 0.951 (inactive) | -0.835 | -1.73 (inactive) | -3.49 (inactive) | -3.77 |
| CC(C)C[C@H]1NC(=O)[C@@]23C(=O)N[C@@H](Cc4ccccc4)C2[C@H](C)[C@@]2(C)O[C@H]2C3/C=C/C/C=C\CNC(=O)[C@H](Cc2ccccc2)NC1=O (stereo not given in full) | 0.234 | -0.73 (inactive) | -0.137 (inactive) | -0.416 (inactive) | -0.862 (inactive) | -0.279 | -0.0189 | 0.839 | 0.716 | 2.06 | -0.0044 (inactive) | 0.0999 | 2.14 (inactive) | -0.0365 (inactive) | 1.58 (inactive) | 0.207 (inactive) | -0.175 | 0.845 (inactive) | -0.847 (inactive) | 0.971 |
